Earlier results on 16 compounds are cited in PubChem BioAssay AID977611.

Broadly, the Kd is the constant that tells how readily two partners part at equilibrium.

Hit rate of the full screen: of about 3,900 compounds, about 3,900 (100%) were called active. Cut-off not given; nearly all actives show Kd up to about 4200 µM. The set was probably picked from earlier hits. Some of the results follow. Where a SMILES comes first, the peptide text is derived from it. Non-standard residues stand in square brackets, D forms with d. Square brackets hold non-standard residues; d marks the D form. Residues, ends and D or L forms follow the SMILES beside them. Peptide text beside a SMILES is read from it. [ ]: non-standard residue; d: D form. Orn(CH(NH2)2) = NC(N)NCCC[C@H](N)C(=O)O; Nva = CCC[C@H](N)C(=O)O

This data set can be described thus: PubChem AID 977611. Conditions: PDB protein-ligand complexes, literature Kd.

For the compound `COc1ccc2c(c1OC)CN(C)c1c-2ccc2cc3c(cc12)OCO3`, the Kd (protein: Chitinase A, PDB entry 3arw) is 0.7 µM (active). As to `O=C(O)[C@@H]1COc2ccccc2O1`, the Kd was 700 µM (active) (protein: Pantothenate synthetase (T2A, E77G mutation), PDB entry 4de5) and 900 µM (active) (protein: Pantothenate synthetase (T2A, E77G mutation), PDB entry 4g5f). Take `CC(=O)NCCCC[C@H](NC(=O)[C@H](CCCNC(N)N)NC(=O)CNC(=O)[C@H](Cc1ccc(O)cc1)NC(=O)[C@@H](N)CO)C(=O)N[C@@H](CCCCN)C(=O)N[C@@H](CCCNC(N)N)C(=O)N[C@@H](CCCNC(N)N)C(=O)N[C@@H](CCC(N)=O)C(=O)N[C@@H](CCCNC(N)N)C(=O)N[C@@H](CS)C(=O)O` (H-SYG[Orn(CH(NH2)2)]K(Ac)K[Orn(CH(NH2)2)][Orn(CH(NH2)2)]Q[Orn(CH(NH2)2)]C-OH): the Kd (protein: p300/CBP-associated factor (PCAF), PDB entry 1jm4) was 10 µM (active). Turning to `CC(C)C[C@H](NC(=O)[C@H](CCC(N)=O)NC(=O)[C@H](CS)NC(=O)[C@H](CO)NC(=O)[C@@H](N)CC(C)C)C(=O)N[C@@H](Cc1ccc(O)cc1)C(=O)N[C@@H](CCC(N)=O)C(=O)N[C@@H](CCCNC(N)N)C(=O)O` (H-LSCQLYQ[Orn(CH(NH2)2)]-OH), the Kd (protein: Thymidylate synthase, PDB entry 3n5e) was 0.151 µM (active). Turning to `CC(C)C[C@H](NC(=O)[C@H](CCCNC(N)N)NC(=O)[C@H](CCC(N)=O)NC(=O)[C@H](Cc1ccc(O)cc1)NC(=O)[C@@H](N)CC(=O)O)C(=O)O` (H-DYQ[Orn(CH(NH2)2)]L-OH), the Kd (protein: AP-3 complex subunit mu-1, PDB entry 4ikn) is 14 µM (active). `CSCC[C@H](N)C(=O)N[C@@H](C)C(=O)N[C@@H](CO)C(=O)O` (H-Met-Ala-Ser-OH): the Kd (protein: human-like mitochondrial peptide deformylase (G47C, L112E mutant), PDB entry 4je8) was 6.1 µM (active).

With `CSCC[C@H](NC(=O)[C@H](CCCNC(N)N)NC(=O)[C@H](CO)NC(=O)[C@H](C)N)C(=O)N[C@@H](CCC(=O)O)C(=O)N[C@@H](CCC(=O)O)C(=O)N[C@H](C(=O)N[C@@H](CC(=O)O)C(=O)O)C(C)C` (H-AS[Orn(CH(NH2)2)]MEEVD-OH), the Kd (protein: Protein UNC-45, PDB entry 4i2z) was 13.5 µM (active). As to H-AEDDVE-OH, the Kd (protein: AH RECEPTOR-INTERACTING PROTEIN, PDB entry 4apo) is 12.3 µM (active). `CC(C)[C@H](NC(=O)[C@H](CC(=O)O)NC(=O)[C@@H](NC(=O)[C@H](CC(=O)O)NC(=O)[C@H](CO[P+](O)(O)O)NC(=O)[C@@H](N)CC(=O)O)[C@@H](C)O[P+](O)(O)O)C(=O)N[C@@H](CCC(=O)O)C(=O)N[C@@H](CCC(=O)O)C(=O)O`: the Kd (protein: DNA topoisomerase 2-binding protein 1, PDB entry 3ueo) was 94 µM (active). As for `CC(=O)N[C@@H](CC(=O)O)C(=O)N[C@@H](CCC(=O)O)C(=O)N[C@H](C(=O)N[C@@H](CC(=O)O)[C@@H](C)O)C(C)C`, where the note is “protein: Procaspase-3 (D175A mutation), PDB entry 4jr0”, the Kd was 0.0063 µM (active). As for `CSCC[C@H](NC(=O)[C@H](CCC(=O)O)NC(=O)[C@@H](NC(=O)[C@H](CC(=O)O)NC(=O)[C@H](C)N)[C@@H](C)O)C(=O)N[C@@H](CCC(=O)O)C(=O)N[C@@H](CCC(=O)O)C(=O)N[C@H](C(=O)N[C@@H](CC(=O)O)C(=O)O)C(C)C` (H-ADTEMEEVD-OH), the Kd (protein: TPR repeat-containing protein associated with Hsp90, PDB entry 2lsv) was 5.41 µM (active). For `CCC[C@H](NC(=O)[C@@H](N)CO)C(=O)N[C@@H](CCSC)C(=O)N[C@@H](C)C(=O)N[C@@H](CCC(=O)O)C(=O)N[C@H](C(=O)N[C@@H](CC(=O)O)C(=O)O)C(C)C` (H-S[Nva]MAEVD-OH), for the setting “protein: AH RECEPTOR-INTERACTING PROTEIN, PDB entry 4aif”, the Kd is 14.4 µM (active). In the case of `CSCC[C@H](NC(=O)[C@@H]1CCCN1C(=O)[C@@H](N)[C@@H](C)O)C(=O)N[C@H](C(=O)N[C@@H](CC(N)=O)C(=O)N[C@@H](CCCNC(N)N)C(=O)N[C@@H](CCC(=O)O)C(=O)N[C@@H](CC(N)=O)C(=O)N[C@@H](CCCCN)C(=O)O)C(C)C` (H-TPMVN[Orn(CH(NH2)2)]ENK-OH), for the setting “protein: STAM2 SH3 domain, PDB entry 1uj0”, the Kd is 27 µM (active). For `CSCC[C@H](NC(=O)[C@H](CCCCN)NC(=O)[C@H](CCC(=O)O)NC(=O)[C@H](CCCCN)NC(=O)[C@H](CCCNC(N)N)NC(=O)[C@@H]1CCCN1C(=O)[C@@H]1CCCN1C(=O)[C@@H](NC(=O)[C@H](CC(C)C)NC(=O)[C@@H]1CCCN1C(=O)[C@@H]1CCCN1C(=O)[C@H](CCC(N)=O)NC(=O)CN)C(C)C)C(=O)N[C@@H](CCCNC(N)N)C(=O)NCC(=O)N[C@@H](CCCCN)C(=O)O` (H-GQPPLVPP[Orn(CH(NH2)2)]KEKM[Orn(CH(NH2)2)]GK-OH), the Kd (protein: Grb2-related adaptor protein 2(SH3 domain), PDB entry 1uti) is 2.4 µM (active). With `CC(C)C[C@H](NC(=O)[C@H](CCCNC(N)N)NC(=O)[C@@H](N)CCCNC(N)N)C(=O)N[C@@H](CCC(N)=O)C(=O)N[C@@H](CCCCN)C(=O)NCC(=O)N[C@@H](CC(N)=O)C(=O)N[C@@H](CC(C)C)C(=O)N1CCC[C@H]1C(=O)N[C@H](C(=O)N[C@@H](CCCNC(N)N)C(=O)O)C(C)C` (H-[Orn(CH(NH2)2)][Orn(CH(NH2)2)]LQKGNLPV[Orn(CH(NH2)2)]-OH), the Kd (protein: ERK2, PDB entry 2fys) was 44 µM (active). With `CC(C)C[C@H](NC(=O)[C@H](CCC(=O)O)NC(=O)CNC(=O)[C@@H](NC(=O)[C@H](CO[P+](O)(O)O)NC(=O)[C@@H]1CCCN1C(=O)[C@H](CC(=O)O)NC(=O)[C@@H](NC(=O)[C@H](CCC(=O)O)NC(=O)[C@@H](N)CCCCN)C(C)C)[C@@H](C)O)C(=O)N[C@@H](CCC(N)=O)C(=O)O`, under “protein: Kelch-like ECH-associated protein 1, PDB entry 3wdz”, the Kd was 0.12 µM (active).
